In PubChem BioAssay (NCI):
Compounds without any hit were thinned out: in the full panel of roughly 79,000, 15% have a hit. A number with no mark means an inactive call. Active and inactive are the calls of the source. Cut-off read from the data, not from the text of the source: active = growth inhibition above about 70%; inactive = the rest. Where a SMILES comes first, the peptide text is derived from it. The star is where a group is joined. Cbz = O=C(OCc1ccccc1)*

Assay: NCI Yeast Anticancer Drug Screen. Data for the cln2 rad14 strain (AID 165);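 note: 0% = growth equal to vehicle treated cultures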
Conditions: S. cerevisiae cln2 rad14 strain, at 50.0 µM, hits give high values
Procedure, shortened: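 Test compounds were added to cln2 rad14 yeast cultures; inhibition of growth was then determined by comparison with vehicle treatment.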
With `C/C(=N\NC(=S)N1CCCC1)c1ccc[nH]1` the growth inhibition was -11.6%. `CC(CC(C)(C)C)C(=O)NC(N)=O` (stereo not given) gave a growth inhibition of -0.6%. Work on `CN(C)CCC(C(N)=O)c1ccccc1` (stereo not given) yielded a growth inhibition of 38.9%. Work on `CC1(O)C2C3C(I)C4C5C3C1C5C42` (stereo not given) yielded a growth inhibition of 6.7%. Work on `CCOC(=O)c1cnc2nc[nH]n2c1=O` yielded a growth inhibition of 11.6%. `NC(=O)C(Cc1ccc(O)cc1)NC(=O)c1ccccc1` (stereo not given) gave a growth inhibition of 1.85%. In the case of `N/C(CC/C(N)=N\O)=N\O`, the growth inhibition is reported as -4.9%. In the case of `CS(=O)(=O)N1COC(=O)[C@@H]1c1ccccc1`, the growth inhibition is reported as -3%. With `CCCCCCC(O)C/C=C/CCCCCC/C(C(=O)OC)=C(/O)C(=O)OCC` (stereo not given) the growth inhibition was -27.6%. `[N-]=[N+]=Nc1ccc(NCCCCCC(=O)ON2C(=O)CCC2=O)c([N+](=O)[O-])c1` showed a growth inhibition of 19.4%. `Cc1nc(N(C)C)oc(=O)c1Cc1ccccc1` gave a growth inhibition of -8.8%. Compound `CCOC(=O)CCC(NC(=O)OCc1ccccc1)C(=O)NC(CCC(=O)OCC)C(=O)OCC` (stereo not given) (Cbz-Glu(OEt)-Glu(OEt)-OEt; configuration not given here) has a growth inhibition of 7.55%. Compound `CCCCCC(Cl)(CC)CCCCC` has a growth inhibition of -39.7%. `CN1CC(=O)N(CO)/C1=N\CO` gave a growth inhibition of -10.8%. Work on `CCOC(=O)C(=CNc1ccc(N(CC)CC)cc1)C(=O)OCC` yielded a growth inhibition of 47.6%. With `CCCCCCCCCCCCN1CCCN(CCCCCCCCCCCC)CC1` the growth inhibition was 96.7% (active). Work on `ClC/C(=N\N1CCCCCC1)c1ccccc1` yielded a growth inhibition of -10.2%. Work on `COc1cccc2c(SCC(=O)Nc3ccccc3-c3ccccc3NC(=O)CSc3c4ccccc4nc4c(OC)cccc34)c3ccccc3nc12` yielded a growth inhibition of -36%. In the case of `COC(=O)C1C2OC(C(Br)C2Br)C1C(=O)O` (stereo not given), the growth inhibition is reported as 2.2%. `CC(C)(S)CNCCSC(=O)c1ccccc1` gave a growth inhibition of -16.1%. In the case of `CCN=C(NCC)N(CC)CC`, the growth inhibition is reported as -11.6%. `Nn1cnc2nccnc2c1=O` showed a growth inhibition of -17.4%. Work on `CCOC(=O)NC(=S)C1=C(N2CCOCC2)CCC1` yielded a growth inhibition of 7.25%. In the case of `COC(=O)/C=C/C(=O)N1CC(C)N(C(=O)/C=C/C(=O)OC)CC1C` (stereo not given), the growth inhibition is reported as 37.4%. `CCn1ncc2c1nc(-c1ccccc1)c[n+]2[O-]` showed a growth inhibition of -12.4%. Work on `NNc1cc(=O)[nH]c(N)n1` yielded a growth inhibition of -19.1%. With `CC(C)(C)SCC(=O)O` the growth inhibition was 19.5%. Compound `CCOC(=O)NC(=O)c1cn(CCN2CCN(C(=O)NCCCCCCNC(=O)N3CCN(CCn4cc(C(=O)NC(=O)OCC)c(=O)n(CCN(CC)CC)c4=O)CC3)CC2)c(=O)n(CCC(CC)CC)c1=O` has a growth inhibition of -20.9%. For `ClC(Cl)(Cl)c1ccc(C2OCCO2)cc1`, the growth inhibition was -26.6%. Work on `CN(/N=C/c1ccccn1)C1=NCCCN1` yielded a growth inhibition of 5.35%. Work on `CCOC(=O)c1ccc(NC(=O)Oc2ccc(SC)cc2)cc1` yielded a growth inhibition of 8.95%. With `COc1ccc(N=Cc2cc(Cl)cc(Cl)c2OC(=O)c2ccccc2)cc1` the growth inhibition was 0.65%. With `CC1(C)CCC23CCC4(C)C(CCC5C6(C)CCC(=O)C(C)(C)C6CCC54C)C2C1OC3` (stereo not given) the growth inhibition was 20.9%. For `CC(NC(=O)C(=O)c1ccccc1)c1ccccc1` (stereo not given), the growth inhibition was 20.1%. Work on `O=C(O)c1cc(-c2ccccc2)ccc1O` yielded a growth inhibition of 25.2%. With `Cc1c(C(=O)O)n2cnnc2c2ccccc12` the growth inhibition was 11.9%. With `Fc1c(F)c(-c2c(F)c(F)c(Br)c(F)c2F)c(F)c(F)c1Br` the growth inhibition was 6.15%. In the case of `CC1(C)Cc2c(oc3ncnc(N)c23)CS1`, the growth inhibition is reported as -4.75%. Compound `CCNc1ccc(S(=O)(=O)O)cc1C(=O)O` has a growth inhibition of -11.8%. In the case of `COc1ccc(OC)c(NC(=O)C(=O)NNC(=O)c2sc(NNC(C)=O)nc2C)c1`, the growth inhibition is reported as 26.5%.

Assay: NCI Yeast Anticancer Drug Screen. Data for the bub3 strain (AID 167)
Conditions: S. cerevisiae bub3 mutant strain, at 50.0 µM, hits give high values
Procedure, shortened: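 Inhibition values come from growth of compound-treated mutant yeast normalised to vehicle-treated controls.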
`C/C(=N\NC(=S)N1CCCC1)c1ccc[nH]1` gave a growth inhibition of -7.75%. With `CC(CC(C)(C)C)C(=O)NC(N)=O` (stereo not given) the growth inhibition was 8.65%. `CN(C)CCC(C(N)=O)c1ccccc1` (stereo not given) showed a growth inhibition of -5.85%. `CC1(O)C2C3C(I)C4C5C3C1C5C42` (stereo not given) showed a growth inhibition of 10.3%. Work on `CCOC(=O)c1cnc2nc[nH]n2c1=O` yielded a growth inhibition of -67%. `NC(=O)C(Cc1ccc(O)cc1)NC(=O)c1ccccc1` (stereo not given) showed a growth inhibition of 22.1%. For `N/C(CC/C(N)=N\O)=N\O`, the growth inhibition was 1.1%. `CS(=O)(=O)N1COC(=O)[C@@H]1c1ccccc1` gave a growth inhibition of 11.2%. Work on `CCCCCCC(O)C/C=C/CCCCCC/C(C(=O)OC)=C(/O)C(=O)OCC` (stereo not given) yielded a growth inhibition of -6.7%. Compound `[N-]=[N+]=Nc1ccc(NCCCCCC(=O)ON2C(=O)CCC2=O)c([N+](=O)[O-])c1` has a growth inhibition of 4.7%. Compound `Cc1nc(N(C)C)oc(=O)c1Cc1ccccc1` has a growth inhibition of 20.6%. `CCOC(=O)CCC(NC(=O)OCc1ccccc1)C(=O)NC(CCC(=O)OCC)C(=O)OCC` (stereo not given) (Cbz-Glu(OEt)-Glu(OEt)-OEt; configuration not given here) gave a growth inhibition of 4.65%. `CCCCCC(Cl)(CC)CCCCC` showed a growth inhibition of 1.45%. With `CN1CC(=O)N(CO)/C1=N\CO` the growth inhibition was 5.85%. `CCOC(=O)C(=CNc1ccc(N(CC)CC)cc1)C(=O)OCC` showed a growth inhibition of 8.3%. In the case of `CCCCCCCCCCCCN1CCCN(CCCCCCCCCCCC)CC1`, the growth inhibition is reported as 98.7% (active). In the case of `ClC/C(=N\N1CCCCCC1)c1ccccc1`, the growth inhibition is reported as -1.6%. `COc1cccc2c(SCC(=O)Nc3ccccc3-c3ccccc3NC(=O)CSc3c4ccccc4nc4c(OC)cccc34)c3ccccc3nc12` showed a growth inhibition of -2%. With `COC(=O)C1C2OC(C(Br)C2Br)C1C(=O)O` (stereo not given) the growth inhibition was 9.95%. `CC(C)(S)CNCCSC(=O)c1ccccc1` showed a growth inhibition of 63.5%. `CCN=C(NCC)N(CC)CC` gave a growth inhibition of 25.3%. In the case of `Nn1cnc2nccnc2c1=O`, the growth inhibition is reported as 2.4%. Compound `CCOC(=O)NC(=S)C1=C(N2CCOCC2)CCC1` has a growth inhibition of -28.4%. With `COC(=O)/C=C/C(=O)N1CC(C)N(C(=O)/C=C/C(=O)OC)CC1C` (stereo not given) the growth inhibition was 1.45%. For `CCn1ncc2c1nc(-c1ccccc1)c[n+]2[O-]`, the growth inhibition was -44.9%. `NNc1cc(=O)[nH]c(N)n1` gave a growth inhibition of -6.95%. Compound `CC(C)(C)SCC(=O)O` has a growth inhibition of 6.75%. `CCOC(=O)NC(=O)c1cn(CCN2CCN(C(=O)NCCCCCCNC(=O)N3CCN(CCn4cc(C(=O)NC(=O)OCC)c(=O)n(CCN(CC)CC)c4=O)CC3)CC2)c(=O)n(CCC(CC)CC)c1=O` gave a growth inhibition of 2.5%. `ClC(Cl)(Cl)c1ccc(C2OCCO2)cc1` gave a growth inhibition of -22%. In the case of `CN(/N=C/c1ccccn1)C1=NCCCN1`, the growth inhibition is reported as -5.4%. Compound `CCOC(=O)c1ccc(NC(=O)Oc2ccc(SC)cc2)cc1` has a growth inhibition of 23.4%. For `COc1ccc(N=Cc2cc(Cl)cc(Cl)c2OC(=O)c2ccccc2)cc1`, the growth inhibition was -13.6%. Work on `CC1(C)CCC23CCC4(C)C(CCC5C6(C)CCC(=O)C(C)(C)C6CCC54C)C2C1OC3` (stereo not given) yielded a growth inhibition of -0.7%. Work on `CC(NC(=O)C(=O)c1ccccc1)c1ccccc1` (stereo not given) yielded a growth inhibition of 27.4%. `O=C(O)c1cc(-c2ccccc2)ccc1O` showed a growth inhibition of -2.6%. `Cc1c(C(=O)O)n2cnnc2c2ccccc12` showed a growth inhibition of -15.8%. Work on `Fc1c(F)c(-c2c(F)c(F)c(Br)c(F)c2F)c(F)c(F)c1Br` yielded a growth inhibition of 20.6%. `CC1(C)Cc2c(oc3ncnc(N)c23)CS1` gave a growth inhibition of -4.65%. Work on `CCNc1ccc(S(=O)(=O)O)cc1C(=O)O` yielded a growth inhibition of 1.25%. In the case of `COc1ccc(OC)c(NC(=O)C(=O)NNC(=O)c2sc(NNC(C)=O)nc2C)c1`, the growth inhibition is reported as 61%.
